SW480 rerep – inducers of DNA re-replication in SW480 colon cancer cells; SW480 DNA re-replication, Hoechst DNA content imaging, 48 h; Potency, µM (highest dose often 46.1 µM), inactives show top-dose re-replication activation, usual class: activators; 1.8% of 340,000 active; AID 624297; also: % of control where 0% means no effect; nearly all actives have a fitted effect of over 55% in size
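Compounds, transferred as 23 nL by pin tool, were incubated with cells for 48 hr; DNA content per nucleus was then quantified by Hoechst staining and fluorescence plate imaging.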
HT1080-NT tox – kills 2HG-producing HT-1080-NT fibrosarcoma cells; HT-1080-NT fibrosarcoma viability, CellTiter-Glo ATP luminescence, 48 h; Potency, µM (highest dose often 46.1 µM), inactives show at the top dose activity, negative = less viability, usual class: cytotoxic; 1.6% of 360,000 active; AID 686970;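 also: NT is the 2HG producing partner of a matched IDH1 knockdown line; 0% = DMSO-treated cells and -100% = media-only wells without cells; nearly all actives have a fitted effect of over 55% in size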
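Read-out is CellTiter-Glo luminescence after 10 minutes at room temperature, following 48 hours' compound treatment of HT-1080-NT cells (750 cells/well, RPMI, 5% FBS, 37 degrees C).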
HT1080 IDH1KD tx – HT-1080 IDH1 knockdown cell toxicity (counter line) | HT-1080 IDH1 knockdown viability, ATP luminescence, 48 h | Potency, µM (series often up to 46.1 µM), for inactives: at the top dose activity, negative = toxicity, hits mostly cytotoxic | 2% of 360,000 active | AID 686971;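 also: 0% = DMSO wells and -100% = cell-free medium wells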
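% activity derives from luminescence (CellTiter-Glo), normalised to DMSO and no-cell wells. HT-1080-IDH1KD cells, 750/well, had 48 h compound exposure at 37 °C.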
MCF10A rereplic – inducers of DNA re-replication in MCF 10A breast cells. MCF 10A DNA re-replication, Hoechst nuclear intensity, 48 h. 2.9% of 350,000 active. Potency, µM (highest dose often 46.1 µM), for inactives: top-dose activity, positive = re-replication, hits mostly activators; also: % of control where 0% means no effect; nearly all actives have a fitted effect of over 50% in size
KB-3-1 cytotox – kills parental KB-3-1 adenocarcinoma cells; AID 1347075; KB-3-1 viability, CellTiter-Glo ATP luminescence, 72 h; Potency, µM (titrated, usually from 46.1 µM), usual class: cytotoxic; 1.4% of 400,000 active; also: % is scaled to controls: 0 for no effect and ±100 for the full control effect; nearly all actives have a fitted effect of over 60% in size
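72 h, 37 °C compound treatment of KB-3-1 parental cells; CellTiter-Glo added, 10 min, luminescence read. Data corrected against DMSO-only plates and normalized before curve fitting.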
KB-V1 MDR tox – KB-V1 MDR subline cytotoxicity; KB-V1 MDR cells viability, CellTiter-Glo, 72 h; Potency, µM (titrated, usually from 46.1 µM), actives largely listed as cytotoxic; 3.4% of 400,000 active; AID 1347076; also: % is scaled to controls: 0 for no effect and ±100 for the full control effect; nearly all actives have a fitted effect of over 60% in size
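Compound-treated KB-V1 multidrug-resistant cells, 72 h, 37 degrees C; viability by CellTiter-Glo. Fitted qHTS curves give the values.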
The depositor's hits bear a star; i = inactive; ? = inconclusive; . = not tested or not shown. In the library only some 7.9% were active in any assay of this set; here they are far more common. Calls follow the shape of the dose curve; as a rule, active = well fitted curve in the direction sought with a large enough effect; inconclusive = small, poorly fitted or top-dose-only effect, or another doubt; inactive = no such curve, though single readings can be large; an effect the other way counts as inactive or inconclusive. Potency is read from the fitted curve at half-maximal effect.

SMILES	SW480 rerep	HT1080-NT tox	HT1080 IDH1KD tx	MCF10A rereplic	KB-3-1 cytotox	KB-V1 MDR tox
O=C(NC1CCCC1)c1ccc(Br)c(S(=O)(=O)N2CCCCC2)c1	-7.4%	1.6%	5.3%	1.4%	i	i
CC(C(=O)Nc1ccc(C#N)cc1)N(C)CC(=O)Nc1ccccc1Br (stereo not given)	-3.6%	?	23.1µM*	10.9%	i	i
COc1ccc(C(=O)NCC(C)(C)SCc2c(C)cc(C)cc2C)cc1	-6.9%	?	-9.0%	-14.6%	i	18.4µM*
COCCN1C(=O)c2ccccc2C1c1nnnn1C(C)C (stereo not given)	.	15.3%	23.0%	.	i	i
CC1Cc2ccccc2N1CC(=O)NC(=O)NCc1ccccc1 (stereo not given)	-9.8%	17.5%	-2.3%	14.2%	i	i
CC(Cc1cccs1)NC(=S)Nc1ccc(Cl)c(Cl)c1 (stereo not given)	16.7%	?	-25.3%	?	i	i
CCN(CC)CCCNC(=S)N1CCN(c2nc(-c3ccc(F)cc3)cs2)CC1	?	20.6µM*	8.2µM*	?	i	?
COc1cccc(C(=O)/C=C2\Sc3ccccc3N2C)c1	?	-7.6%	-14.0%	18.4µM*	?	i
CCN(CC)c1ccc2cc(C(=O)NNC(=O)c3ccc(S(=O)(=O)N4CCCCC4)cc3)c(=O)oc2c1	2.91µM*	-1.3%	-19.5%	?	i	2.59µM*
ClCCn1cnc2c(SCc3ccccc3)ncnc21	?	1.2%	?	16.4%	4.11µM*	6.51µM*
Cc1ccc(C)c(NC(=S)N2CCC(N(C)CC3CCCO3)CC2)c1 (stereo not given)	-7.5%	7.7%	14.9%	-0.9%	?	i
Cc1ccc(S(=O)(=O)N(C)C)cc1NC(=O)COC(=O)/C=C/c1ccc2ccccc2n1	?	-1.6%	?	?	?	i
O=C1OCCN1C(=O)[C@H]1[C@H](c2ccc(Cl)cc2)C(c2ccccc2)=NN1c1ccc(Br)cc1	23.1µM*	-24.3%	-18.5%	?	i	i
CN(C)c1nc(N)nc(CSc2nc3cc(Cl)ccc3o2)n1	4.4%	5.9%	23.4%	3.7%	i	i
O=C(O)/C=C/C(=O)Nc1ccc(Oc2ccccc2)cc1	-4.3%	-1.4%	1.0%	-36.6%	i	i
CN1CCN(c2ncnc3c2c(-c2ccccc2)cn3-c2ccc(F)cc2)CC1	?	23.1µM*	23.1µM*	?	i	i
O=C(Nc1cc(-c2ccccc2)[nH]n1)c1ccccc1	9.2µM*	-28.1%	?	?	?	?
C=CCN(c1ccccc1Cl)S(=O)(=O)c1cccc(C(=O)NCCc2ccc(OC)cc2)c1	12.4%	-0.5%	-15.0%	29.7%	23.1µM*	2.31µM*
CSc1cccc(NC(=O)CN(C)S(=O)(=O)c2ccc3c(c2)n(C)c(=O)c(=O)n3C)c1	.	.	.	.	i	i
CCCCCc1c(-c2ccc(Br)cc2)ncn1CCc1ccccc1OC	.	16.4µM*	20.6µM*	.	?	16.4µM*
NC(=O)C1CCN(C(=O)c2cccc(S(=O)(=O)N3CCc4ccccc4C3)c2)CC1	-2.2%	-6.8%	0.3%	-16.9%	i	i
O=[N+]([O-])c1cccc(-c2ccc(C(=S)N3CCN(c4ccc(F)cc4)CC3)o2)c1	2.3%	1.2%	1.1%	2.9%	i	i
Cc1cc(C)cc(S(=O)(=O)N2CCN(c3nc(-c4cccs4)nc4ccccc34)CC2)c1	.	22.1%	17.3%	.	.	.
O=C(CSc1nnc2scc(-c3ccccc3)n12)N1CCCc2ccccc21	-7.0%	-3.2%	14.5%	-0.3%	i	i
Cc1ccc(S(=O)(=O)N2CCN(C(=O)Cc3ccc4c(c3)OCCO4)CC2)cc1C	1.5%	-5.3%	-6.7%	-3.5%	i	4.11µM*

Bioassay records (PubChem)
